From PubChem BioAssay (NCI) come the findings set out here.

Each structure is given as a SMILES string. About 83,000 compounds went through this panel and 20% of them were active in at least one assay; those are over-represented in the sample as a whole.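 Treatment: one concentration, 48 hours, 96-well format. Scoring: percent growth, with anything below 10 considered active.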 Unmarked numbers belong to inactive results. Calls of active or inactive are those of the source.

What all share (assay): NCI-60 one-dose screen, 48 h (100 = growth as untreated, 0 = no growth, -100 = all killed)
Conditions in all cases: 10 µM unless noted

Experiment [1] relates to SK-MEL-2 melanoma.
Experiment [2] relates to EKVX NSCLC.
The test system of experiment [3] is SN12C renal.
Experiment [4] concerns UO-31 renal.
In experiment [5] the test system is TK-10 renal.
Experiment [6] deals with ACHN renal.
The subject of experiment [7] is CAKI-1 renal.
The test system of experiment [8] is A498 renal.
Experiment [9] has as its system CCRF-CEM leukemia.
Experiment [10] concerns MOLT-4 leukemia.

Regarding `CC1[C@H]2[C@H](C[C@H]3[C@@H]4CC=C5c6sc(Nc7ccccc7F)nc6CC[C@]5(C)[C@H]4CC[C@@]32C)O[C@]12CC[C@@H](C)CO2` (stereo not given in full), the growth was -83% (active) in [1]; -52.5% (active) in experiment [2]; -69.4% (active) in experiment [3]; -93.1% (active) in [4]; -60.2% (active) in [5]; -75.4% (active) in experiment [6]. In addition, the growth in [7] is -82.2% (active); in experiment [8], 17.5%; in [9], -21.5% (active); in experiment [10] it was -16.2% (active).

Take `O=C(C1=CNC(=S)NC1c1ccc(O)cc1)c1cc2ccccc2oc1=O` (stereo not given): the growth was 101% in experiment [1]; 107% in [2]; 99.3% in experiment [3]; 72.4% in experiment [4]; 130% in experiment [5]; 108% in [6]. In addition, the growth in experiment [7] was 87.6%; in experiment [8], 139%; in experiment [9], 92%; in experiment [10] it was 94.1%.

With `C(=C\c1cc(/C=C/c2ccccc2)c2ccccc2n1)/c1ccccc1`, the growth is 122% in experiment [1]; 100% in experiment [2]; 76.8% in experiment [3]; 88.5% in [4]; 106% in experiment [5]; 107% in [6]. For the same compound, the growth in experiment [7] was 94.2%; in experiment [8], 132%; in experiment [9] it was 60.8%; in experiment [10] it was 32.1%.

For the compound `O=C1Nc2cc(Cl)ccc2/C1=C/c1cccc(OCc2ccccn2)c1`, the growth is 41% in experiment [1]; 15% in [2]; -15% (active) in experiment [3]; 29.7% in [4]; 35.5% in [5]; 16.9% in [6]. The growth was 16.8% in [7], 123% in experiment [8], 2.33% (active) in experiment [9] and 4.01% (active) in experiment [10].

On to `N#Cc1c(-c2cccnc2)cc(-c2ccc3ccccc3c2)[nH]c1=O`, for which the growth is 110% in experiment [1]; 87.1% in experiment [2]; 74.3% in [3]; 79% in [4]; 109% in [5]; 90.2% in experiment [6]. The growth in experiment [7] is 89.7%; in [8] it was 111%; in experiment [9], 82%; in experiment [10], 91.5%.

For the compound `O=C(CN1C(=O)/C(=C/c2ccccc2Cl)SC1=S)N1CCOCC1`, the growth in experiment [1] was 103%; in [2], 99.8%; in experiment [3], 78.5%; in [4], 66.5%; in [5], 112%; in experiment [6] it was 61.2%. The growth in [7] is 90.9%; in [8], 119%; in experiment [9], 61.8%; in experiment [10], 85.9%.

With `Cc1ccc(Cc2cnc(NC(=O)c3ccc(/C=C4\SC(=S)N(C)C4=O)cc3)s2)cc1`, the growth in experiment [1] was 25.6%; in experiment [2], 60%; in experiment [3] it was 30.8%; in experiment [4], 37.7%; in experiment [5], 61.5%; in [6], 31.1%. In addition, the growth in experiment [7] was 38.4%; in [8], 107%; in [9], 32.3%; in experiment [10] it was 24.1%.

Turning to `COc1ccc(/C=C/c2nc3ccccc3n3c(-c4ccc(Cl)cc4)nnc23)cc1`, the growth in experiment [1] is 99.8%; in experiment [2], 88.7%; in experiment [3], 91.7%; in experiment [4], 66.4%; in experiment [5], 106%; in experiment [6], 93.5%. Besides, the growth is 72.2% in experiment [7], 85.3% in experiment [8], 78.1% in experiment [9] and 72.6% in experiment [10].

`Cn1cc(-c2cc3nc(-c4cn(C)c5ncccc45)cc(N)n3n2)c2cc(Cl)ccc21`: the growth in experiment [1] is -80% (active); in experiment [2] it was -38.5% (active); in experiment [3] it was -93.8% (active); in experiment [4], -87.5% (active); in [5], -83.2% (active); in experiment [6], -94.4% (active). Moreover, the growth in experiment [7] was -46.9% (active); in experiment [8], -75.9% (active); in experiment [9], -14.4% (active); in [10], -45.7% (active).

Consider `C#CCOc1cc(N(CC)CC)ccc1C(C(=O)NC(C)(C)C)N(C(=O)C1CCc2cc(F)ccc2O1)c1ccc(F)cc1` (stereo not given), for which the growth in [1] is -24.7% (active); in [2], 37.8%; in experiment [3] it was 48.9%; in experiment [4], 30.4%; in experiment [5] it was 68.7%; in experiment [6], 33.5%. Moreover, the growth in experiment [7] is 30.7%; in experiment [8] it was 78.5%; in [9] it was 40.4%; in experiment [10], 9.55% (active).

Take `Nc1nnc(-c2c[nH]c3ncc(Br)cc23)c(-c2c[nH]c3ccc(F)cc23)n1`: the growth is 25.3% in experiment [1]; 41.5% in experiment [2]; 38.8% in [3]; 42.8% in [4]; 67% in experiment [5]; 40.8% in experiment [6]. In addition, the growth in experiment [7] was 42.7%; in experiment [8] it was 74%; in experiment [9], 42.7%; in experiment [10] it was 9.73% (active).

On to `CCN(CC)CCOc1ccc(Nc2ncc3cc(-c4ccc(O)c(C#N)c4)c(=O)n(C)c3n2)cc1`, for which the growth in experiment [1] was 105%; in [2], 139%; in experiment [3], 69.5%; in [4] it was 67.6%; in [5], 96.8%; in [6] it was 40.1%. Besides, the growth in experiment [7] was 45.9%; in experiment [8] it was 113%; in experiment [9], -25.5% (active); in experiment [10] it was 3.63% (active).

As for `COc1cc2oc(-c3cccc(C(=O)Nc4ccc(Cl)cc4)c3)cc(=O)c2c(OCCNC(=O)[C@H](CO)NC(=O)OC(C)(C)C)c1OC`, the growth in experiment [1] is -1.01% (active); in experiment [2], 24.1%; in experiment [3], 16.4%; in experiment [4], 23.6%; in experiment [5], 42.6%; in experiment [6], 13.5%. The growth in experiment [7] is 19.1%; in experiment [8], 71.9%; in experiment [9] it was 8.05% (active); in [10] it was 5.42% (active).

Regarding `CN(C)c1nc(NCCNS(=O)(=O)c2ccc(C3=Nc4c(N)nc(N)nc4NC(c4ccc(C(F)(F)F)cc4)C3)cc2)nc(Nc2ccc(F)cc2)n1` (stereo not given), the growth in experiment [1] is -82% (active); in experiment [2], 26.2%; in experiment [3], 30.8%; in experiment [4] it was 84.7%; in experiment [5], 59.4%; in experiment [6] it was 58.5%. Moreover, the growth in experiment [7] was 63.1%; in experiment [8], 41.6%; in [9], 8.86% (active); in [10], 9.04% (active).

As to `Cc1ccc(-c2nc(Nc3ccccc3S(N)(=O)=O)c3ccccc3n2)cc1`, the growth in experiment [1] was 102%; in experiment [2], 74.1%; in experiment [3], 51.8%; in experiment [4] it was 50.4%; in [5], 151%; in [6], 74%. Besides, the growth in [7] was 78%; in experiment [8], 118%; in experiment [9], 76.1%; in experiment [10], 78.5%.

With `COc1ccc2nc(Nc3cccc(NC(=O)c4ccc(CN5CCCN(C)CC5)c(C(F)(F)F)c4)c3)ccc2c1`, the growth in experiment [1] is -74.5% (active); in [2] it was -98.5% (active); in [3], -65.9% (active); in [4], -66.9% (active); in experiment [5], -81.1% (active); in [6], -91.5% (active). The growth in experiment [7] was -65.2% (active); in [8] it was -53.3% (active); in experiment [9], -43.6% (active); in experiment [10] it was -4.91% (active).

Turning to `N#Cc1c(-c2cccc(O)c2O)cc(-c2ccc3ccccc3c2)[nH]c1=O`, the growth in experiment [1] was 98.8%; in experiment [2] it was 74.5%; in experiment [3] it was 58.4%; in experiment [4], 55.9%; in experiment [5], 85.4%; in experiment [6], 56.4%. In addition, the growth in experiment [7] was 75.6%; in experiment [8] it was 82.1%; in [9], 13.4%; in [10] it was 29.9%.

With `O=C(Cn1c(/C=C/c2ccccc2)nc2ccccc2c1=O)Nc1ccc(Cl)cc1`, the growth in [1] is 114%; in [2] it was 98.6%; in [3] it was 19.2%; in [4], -24.6% (active); in [5] it was -12% (active); in experiment [6], -65.6% (active). The growth in experiment [7] is 20.4%; in experiment [8], -15.5% (active); in [9] it was 85.6%; in experiment [10], 86.9%.

Take `O=c1oc2ccccc2cc1-c1csc(N=Nc2c(O)[nH]c3ccc(Cl)cc23)n1`: the growth in experiment [1] is 112%; in experiment [2], 100%; in experiment [3], 97.9%; in experiment [4] it was 97.7%; in [5], 109%; in [6] it was 110%. Also, the growth in [7] was 106%; in experiment [8], 98.6%; in experiment [9], 103%; in experiment [10], 109%.

Turning to `NS(=O)(=O)c1ccc(-n2cc(-c3cccc(NC(=O)c4cc(C(F)(F)F)cc(C(F)(F)F)c4)c3)nn2)cc1`, the growth in experiment [1] was 81.8%; in experiment [2] it was 63.8%; in [3] it was 74.7%; in experiment [4], 102%; in experiment [5] it was 72.9%; in experiment [6] it was 66.1%. For the same compound, the growth in [7] was 75.3%; in [8], 152%; in experiment [9], 75.4%; in [10], 75.1%.

For the compound `Cn1cc(-c2nnc(N)nc2-c2c[nH]c3ccc(Br)cc23)c2cc(Br)cnc21`, the growth in experiment [1] is 35.4%; in experiment [2], 64.3%; in experiment [3] it was 63%; in experiment [4] it was 42.4%; in experiment [5], 37.7%; in experiment [6], 61.3%. In addition, the growth in [7] was 33%; in experiment [8], 39.4%; in [9], 28%; in experiment [10], 11.7%.

`CC12CC[C@@H]3[C@]4(C)COC(c5cn[nH]c5-c5ccc(Cl)cc5)O[C@@H]4CC[C@@]3(C)[C@@H]1CC(C1=CCOC1=O)O2` (stereo not given in full): the growth was 29.7% in experiment [1]; 36.1% in [2]; 48.5% in experiment [3]; 21% in experiment [4]; 35.3% in [5]; 33.8% in experiment [6]. Also, the growth in [7] was 49.8%; in experiment [8] it was 85.6%; in experiment [9], 32.8%; in [10] it was -16.8% (active).

Turning to `COc1cc2oc(-c3cccc(C(=O)Nc4cccc([N+](=O)[O-])c4)c3)cc(=O)c2c(OC)c1OC`, the growth is -0.125% (active) in experiment [1]; 41.6% in [2]; 25.8% in [3]; 0.82% (active) in experiment [4]; 37.2% in [5]; 16.2% in experiment [6]. For the same compound, the growth in [7] was 8.83% (active); in [8] it was 3.68% (active); in experiment [9], 84.1%; in experiment [10], 64.6%.

Consider `CC(=O)Oc1ccc(/C=C/C(=O)N[C@@H](Cc2ccccc2)C(O)C(=O)NCc2ccccc2)cc1OC(C)=O` (stereo not given in full), for which the growth in [1] was 110%; in [2], 90.6%; in experiment [3], 90.8%; in experiment [4] it was 38.8%; in experiment [5] it was 76.9%; in experiment [6], 85.5%. Moreover, the growth was 71.3% in experiment [7], 115% in experiment [8], 44.9% in experiment [9] and 55.5% in [10].

Take `C=C1CCC2C3(C)COC(c4ccccc4)OC3CCC2(C)C1CC(Sc1ccccc1)C1=CCOC1=O` (stereo not given): the growth in [1] is 59.4%; in experiment [2], 69.3%; in [3], 25.7%; in [4] it was 45.5%; in experiment [5], 106%; in experiment [6] it was 65.1%. Besides, the growth was 78.4% in [7], 140% in [8], -1.92% (active) in [9] and -14.3% (active) in [10].
